This note sets out measurements from PubChem BioAssay (NCATS).

Experiment [1] deals with Cytochrome P450 2D6 (Homo sapiens) (UniProt P10635). Put plainly: qHTS Assay for Inhibitors and Substrates of Cytochrome P450 2D6 (AID 891). Further: nearly all actives have a fitted effect of over 60% in size. Further: potency means the concentration at half of the fitted maximal effect. The procedure, abridged: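 Luminescent read-out of luciferin formed by 5 nM human CYP2D6 demethylating 30 uM Luciferin-ME EGE (Km level) over 60 min at room temperature after NADPH regeneration addition. Data normalized to full inhibition by 1.43 uM quinidine.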
Sequence of Cytochrome P450 2D6 (Homo sapiens) (P10635 whole entry, looked up): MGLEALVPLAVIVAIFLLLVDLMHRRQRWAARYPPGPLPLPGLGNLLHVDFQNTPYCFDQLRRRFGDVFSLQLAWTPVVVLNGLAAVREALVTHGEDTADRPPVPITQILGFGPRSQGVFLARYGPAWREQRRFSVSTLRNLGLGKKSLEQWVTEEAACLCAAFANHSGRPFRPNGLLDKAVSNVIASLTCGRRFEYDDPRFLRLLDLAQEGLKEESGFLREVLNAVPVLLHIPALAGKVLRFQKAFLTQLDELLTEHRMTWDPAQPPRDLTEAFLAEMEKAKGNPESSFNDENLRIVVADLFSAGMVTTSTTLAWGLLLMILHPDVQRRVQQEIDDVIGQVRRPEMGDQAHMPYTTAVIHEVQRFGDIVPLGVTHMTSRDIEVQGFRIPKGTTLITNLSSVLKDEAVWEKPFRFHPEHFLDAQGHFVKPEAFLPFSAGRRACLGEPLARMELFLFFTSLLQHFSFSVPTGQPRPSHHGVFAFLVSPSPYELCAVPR

For experiment [2], the target named is Dual specificity protein kinase CLK4 (Homo sapiens) (UniProt Q9HAZ1). Put plainly: qHTS Assay for Inhibitors of CDC-like Kinase 4 (Kinase-Glo Assay) (AID 1770). Further: nearly all actives have a fitted effect of over 65% in size. Further: potency means the concentration at half of the fitted maximal effect. In a few lines: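 Readout: Kinase-Glo luminescence from ATP left after a 4.5 h room-temperature reaction of 25 nM Clk4 with 100 uM RS peptide and 1 uM ATP (final). Buffer: 25 mM Tris pH 7.5, 10 mM MgCl2.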
Sequence of Dual specificity protein kinase CLK4 (Homo sapiens) (Q9HAZ1 whole entry, looked up): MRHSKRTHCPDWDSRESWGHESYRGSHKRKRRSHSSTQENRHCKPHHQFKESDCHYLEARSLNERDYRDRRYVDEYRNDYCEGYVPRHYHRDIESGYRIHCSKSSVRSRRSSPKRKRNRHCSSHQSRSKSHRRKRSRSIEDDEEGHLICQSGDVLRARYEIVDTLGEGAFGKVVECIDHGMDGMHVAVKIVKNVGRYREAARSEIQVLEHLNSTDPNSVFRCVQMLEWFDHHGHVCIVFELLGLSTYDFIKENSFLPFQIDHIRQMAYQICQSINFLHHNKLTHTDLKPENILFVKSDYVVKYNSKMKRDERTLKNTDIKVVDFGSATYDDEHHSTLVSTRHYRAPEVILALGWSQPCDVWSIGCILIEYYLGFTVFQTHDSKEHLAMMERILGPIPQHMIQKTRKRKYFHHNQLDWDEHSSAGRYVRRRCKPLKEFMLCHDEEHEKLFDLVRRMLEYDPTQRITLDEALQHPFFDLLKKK
A general note: Quantitative high-throughput screening tests each substance at several concentrations.

Experiment [3] shares this target. Nature of the experiment: qHTS Assay for Inhibitors of CDC-like Kinase 4 (ADP-Glo Assay) (AID 1771). Further: nearly all actives have a fitted effect of over 70% in size. Further: potency means the concentration at half of the fitted maximal effect. In a few lines: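 Compounds are pin-transferred onto substrate mix (100 uM RS peptide, 1 uM ATP), then 25 nM Clk4 is added. After 1 hr at room temperature, ADP-Glo reagent runs 45 min, detection reagent 30 min, then luminescence is read.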
Experiment [4] in a line: Confirmation and Secondary Assay for Modulators of Hemoglobin Beta Chain Splicing at IVS2 654 locus (AID 910).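 Further: per-well total GFP intensity by laser scanning cytometry after 2-day treatment; % of control where 0% means no effect.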 In a few lines: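 HeLa cells stably carrying EGFP interrupted by mutant beta-globin IVS2-654 intron (CMV-driven) were treated with compound for 2 days at 37C; corrected splicing was scored as total peak GFP intensity per well (488 nm excitation, 500-520 nm emission).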

Experiment [5] in a line: qHTS Assay for Identification of Small Molecule Agonists for Hypoxia Response Element Signaling Pathway (AID 914; active means well fitted activation curve with a large enough effect in the signal ratio, with a control signal flat, not every such curve was filed as active; the % refers to the signal ratio; further: potency means the concentration at half of the fitted maximal effect; on activation: % of control where 0% means no effect). Particulars: ME-180 (cervical carcinoma) HRE-bla reporter, beta-lactamase ratio, CoCl2, 17 h; activation: stronger effect = higher value. The procedure, abridged: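 HRE-bla ME-180 cells, overnight plating in Opti-MEM with 0.5% dialyzed FBS; cpd titration + EC50 CoCl2, 17 h, 37 degrees Celsius; CCF4 2.5 h RT; 460/530 nm ratio; AC50.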

For experiment [6], the target named is Cytochrome P450 2C9 (Homo sapiens) (UniProt P11712). Put plainly: qHTS Assay for Inhibitors and Substrates of Cytochrome P450 2C9 (AID 883). Further: nearly all actives have a fitted effect of over 60% in size. Further: potency means the concentration at half of the fitted maximal effect. In a few lines:
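A luminogenic readout tracked human CYP2C9 (10nM) converting deoxyluciferin (100uM, at KM) in 25mM KPO4 during 60 min at 37C with regenerated NADPH. Values normalized to 57uM sulphaphenazole as complete inhibition.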

Experiment [7] has as its target Cytochrome P450 2C19 (Homo sapiens) (UniProt P33261). Put plainly: qHTS Assay for Inhibitors and Substrates of Cytochrome P450 2C19 (AID 899). Further: nearly all actives have a fitted effect of over 60% in size. Further: potency means the concentration at half of the fitted maximal effect. In a few lines: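 NADPH-dependent conversion of Luciferin-H EGE (10uM, at KM) by 5nM enzyme in 50mM KPO4, 60 min at 37C following 10 min compound preincubation. Stopped with luciferin detection buffer; luminescence read after 20 min.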

Experiment [8] addresses DNA dC->dU-editing enzyme APOBEC-3G (Homo sapiens) (UniProt Q9HC16). Nature of the experiment: qHTS for inhibitors of Vif-A3G interactions: Validation (AID 588379). Further: 0% is about no effect. The procedure, abridged: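 Yellow fluorescence (Ex 488, Em 500-530) of Vif-coexpressing HeLa A3G-eYFP cells, scanned by Acumen cytometer, reports blocked A3G degradation. Cells plated at 700/well overnight at 37 deg C before compound addition, then a further overnight compound incubation at 37 deg C.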

In experiment [9] the target is Rap guanine nucleotide exchange factor 3 (Homo sapiens) (UniProt O95398). Put plainly: Counterscreen qHTS for antagonist of cAMP-regulated guanine nucleotide exchange factor 3 (EPAC1) (AID 1645888).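 Further: fluorescence loss as bound BODIPY-GDP is released from Rap1B; % of control where 0% means no effect.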 The procedure, abridged:
(§1)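 Measured: fluorescence of BODIPY-GDP bound to Rap1B, which falls as exchange proceeds. Conditions include 50 uM competing GDP, 5 and 30 min reads, and a later cAMP challenge for antagonist detection.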

Experiment [10] has the same target. Put plainly: Counterscreen qHTS for agonist of cAMP-regulated guanine nucleotide exchange factor 3 (EPAC1) (AID 1645889). Further: % of control where 0% means no effect; nearly all actives have a fitted effect of over 40% in size. The procedure, abridged: as §1
For orientation: The purpose of a counterscreen is to sort out artefacts and off-target activity.

Inconclusive results are not listed. More than one record can exist for a structure, and the calls need not agree. Active and inactive are the calls of the source. Unless noted, the call rests on the fitted dose curve; in most records, active means well fitted curve in the direction sought with a large enough effect; inconclusive means small, poorly fitted or top-dose-only effect, or another doubt; inactive means no such curve, though single readings can be large; an effect the other way counts as inactive or inconclusive.

Sequence of Cytochrome P450 2C19 (Homo sapiens) (P33261 whole entry, looked up): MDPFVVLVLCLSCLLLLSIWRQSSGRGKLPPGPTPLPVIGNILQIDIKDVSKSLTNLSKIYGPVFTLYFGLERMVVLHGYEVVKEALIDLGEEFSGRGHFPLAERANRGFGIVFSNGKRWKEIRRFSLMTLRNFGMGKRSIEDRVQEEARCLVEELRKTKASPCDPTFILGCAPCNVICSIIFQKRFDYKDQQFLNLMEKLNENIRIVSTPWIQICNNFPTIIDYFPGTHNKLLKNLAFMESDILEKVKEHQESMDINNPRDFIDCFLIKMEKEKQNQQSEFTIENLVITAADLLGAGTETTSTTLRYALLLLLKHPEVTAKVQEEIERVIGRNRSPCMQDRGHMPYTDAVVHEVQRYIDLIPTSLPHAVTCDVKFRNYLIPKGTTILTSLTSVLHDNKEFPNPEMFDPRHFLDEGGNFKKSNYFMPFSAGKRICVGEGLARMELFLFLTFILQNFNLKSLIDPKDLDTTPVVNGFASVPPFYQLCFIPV
Sequence of Cytochrome P450 2C9 (Homo sapiens) (P11712 whole entry, looked up): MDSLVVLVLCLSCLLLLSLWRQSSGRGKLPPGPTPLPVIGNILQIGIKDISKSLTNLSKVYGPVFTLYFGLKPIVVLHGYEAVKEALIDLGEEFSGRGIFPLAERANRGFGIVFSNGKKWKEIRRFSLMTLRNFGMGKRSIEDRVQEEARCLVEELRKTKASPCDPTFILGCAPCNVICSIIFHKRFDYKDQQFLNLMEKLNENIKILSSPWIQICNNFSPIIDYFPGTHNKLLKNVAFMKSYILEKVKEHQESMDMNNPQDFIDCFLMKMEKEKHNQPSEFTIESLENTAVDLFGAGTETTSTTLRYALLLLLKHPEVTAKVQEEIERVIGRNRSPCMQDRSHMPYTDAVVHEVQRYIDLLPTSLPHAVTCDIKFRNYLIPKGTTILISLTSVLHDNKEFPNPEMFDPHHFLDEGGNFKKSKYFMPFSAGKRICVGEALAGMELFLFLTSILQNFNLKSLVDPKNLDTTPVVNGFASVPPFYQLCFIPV
Sequence of Rap guanine nucleotide exchange factor 3 (Homo sapiens) (O95398 whole entry, looked up): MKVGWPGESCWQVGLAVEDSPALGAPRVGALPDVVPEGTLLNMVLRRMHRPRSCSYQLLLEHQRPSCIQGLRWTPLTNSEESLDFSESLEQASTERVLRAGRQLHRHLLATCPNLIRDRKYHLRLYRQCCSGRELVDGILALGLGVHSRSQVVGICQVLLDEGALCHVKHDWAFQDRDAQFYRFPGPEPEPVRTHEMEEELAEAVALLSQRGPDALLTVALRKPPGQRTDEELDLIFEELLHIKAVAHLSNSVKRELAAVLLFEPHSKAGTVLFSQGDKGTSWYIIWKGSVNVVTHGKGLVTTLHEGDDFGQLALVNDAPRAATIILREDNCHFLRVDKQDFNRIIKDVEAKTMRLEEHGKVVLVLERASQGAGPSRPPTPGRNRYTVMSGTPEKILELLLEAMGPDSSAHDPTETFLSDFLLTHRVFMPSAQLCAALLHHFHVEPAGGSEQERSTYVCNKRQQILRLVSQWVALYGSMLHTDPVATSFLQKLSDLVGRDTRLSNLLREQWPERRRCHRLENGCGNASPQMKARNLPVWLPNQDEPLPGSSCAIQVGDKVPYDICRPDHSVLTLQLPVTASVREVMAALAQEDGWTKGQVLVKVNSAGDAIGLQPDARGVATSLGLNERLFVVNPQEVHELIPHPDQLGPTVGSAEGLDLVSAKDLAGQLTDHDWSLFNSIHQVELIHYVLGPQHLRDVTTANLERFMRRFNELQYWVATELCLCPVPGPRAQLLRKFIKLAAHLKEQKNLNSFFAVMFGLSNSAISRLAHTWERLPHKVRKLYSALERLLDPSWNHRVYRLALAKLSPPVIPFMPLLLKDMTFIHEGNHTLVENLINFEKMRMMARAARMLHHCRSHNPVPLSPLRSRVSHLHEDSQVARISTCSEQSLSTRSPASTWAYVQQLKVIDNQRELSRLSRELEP
Sequence of DNA dC->dU-editing enzyme APOBEC-3G (Homo sapiens) (Q9HC16 whole entry, looked up): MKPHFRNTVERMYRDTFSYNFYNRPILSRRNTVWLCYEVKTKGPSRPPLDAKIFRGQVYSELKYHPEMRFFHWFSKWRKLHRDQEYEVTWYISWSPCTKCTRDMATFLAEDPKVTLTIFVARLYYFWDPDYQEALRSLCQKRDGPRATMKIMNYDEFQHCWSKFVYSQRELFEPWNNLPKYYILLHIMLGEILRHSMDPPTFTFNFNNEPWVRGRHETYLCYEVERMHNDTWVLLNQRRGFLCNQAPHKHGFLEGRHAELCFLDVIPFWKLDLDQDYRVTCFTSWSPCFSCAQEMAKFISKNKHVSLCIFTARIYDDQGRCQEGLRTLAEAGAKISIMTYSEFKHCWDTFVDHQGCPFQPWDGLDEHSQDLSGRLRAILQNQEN

For the molecule `Cc1ccccc1-c1nc(N(C)Cc2ccco2)c2ccccc2n1`, the Potency was 3.16 µM (active) in [1], 20 µM (active) in [2] and 28.2 µM (active) in [3].

On to `CS(=O)(=O)Nc1cccc(-c2ccc3ncnc(Nc4ccc(F)cc4)c3c2)c1`, for which, in [4], the Potency result is “inactive”.

Regarding `CN(C)c1ncc2nc(-c3ccc(F)cc3)c(=O)n(-c3ccccc3)c2n1`, the Potency entry in experiment [2] and in [3] was “inactive” throughout.

Consider `COc1ccc(CNc2cc(-c3ccccc3C)ncn2)c(OC)c1`, for which, in [5], the activation is 2.85% (inactive). The Potency entry in experiment [2] was “inactive”.

In the case of `COCC(=O)N1CCC2(CCN(Cc3ccc(C#N)cc3)CC2)CC1`, the activation in experiment [5] was 4.64% (inactive).

For `O=c1c(-c2cc(F)cc(F)c2)nc2cncnc2n1Cc1ccccc1Cl`, the Potency in experiment [6] is 3.98 µM (active); in experiment [7], 1.58 µM (active). For the same molecule, the Potency entry in experiment [2] and in experiment [3] was “inactive” each time.

Consider `CN(C)c1ncc2nc(-c3cccs3)c(=O)n(C3CC3)c2n1`, for which the Potency in experiment [5] is 3.98 µM (active).

For the molecule `c1csc(CNc2ccnc(-c3ccc4c(c3)OCO4)n2)c1`, the Potency in experiment [1] was 0.501 µM (active); in experiment [7], 5.01 µM (active); in experiment [3], 22.4 µM (active).

`CN(C)c1ncc2nc(-c3cc(F)cc(F)c3)c(=O)n(Cc3cccs3)c2n1`: the Potency entry in experiment [7] was “inactive”. In addition, in experiment [5], the Potency is 0.126 µM (active).

Regarding `O=c1c(-c2ccc(Cl)cc2)nc2cncnc2n1Cc1ccccc1Cl`, the Potency in [7] was 3.98 µM (active). Moreover, in experiment [5], the activation was 25.2% (inactive).

In the case of `COC(=O)C1=C(C)NC(C)=C(C(=O)OCCSc2ccccc2)[C@@H]1C`, the Potency in [6] was 3.16 µM (active); in [7], 0.199 µM (active).

For `Cn1cccc1C(=O)N1CCC2(CC1)CN(c1cccc(-c3ccccc3)c1)C2`, in experiment [6], the Potency entry was “inactive”.

`O=c1c(-c2cccs2)nc2cnc(Nc3ccccc3)nc2n1C[C@H]1CCCO1`: the Potency entry in [2] is “inactive”.

As to `COc1cc(/C=C\c2ccc(OC)cc2OC)cc(OC)c1`, the Potency result in experiment [7] is “inactive”.

As to `COCCn1c(=O)c(-c2cccs2)nc2cnc(N3CCOCC3)nc21`, the Potency result in experiment [2] and in [3] was “inactive” in each case.

For `N#C/C(=C\c1ccc(O)c(O)c1)C(=O)OCCc1cccs1`, the Potency in experiment [7] was 6.31 µM (active). In addition, in [8], the outcome was inactive.

In the case of `O=c1c(-c2cc(F)cc(F)c2)nc2cnc(N3CCOCC3)nc2n1-c1ccccc1`, the Potency in experiment [5] is 2.51 µM (active).

On to `O=c1c(-c2cccs2)nc2cnc(N3CCOCC3)nc2n1CCc1ccccc1`, for which the Potency result in [2] and in experiment [3] was “inactive” in each case.

Turning to `O=c1c(-c2ccc(F)c(F)c2)nc2cncnc2n1Cc1ccccc1Cl`, the values for the Potency in experiment [6] and in [7] were 5.01 µM (active) and 6.31 µM (active), respectively.

For `COc1ccccc1CNc1nc(-c2cccc(C#N)c2)nc2ccccc12`, in [7], the Potency was 3.98 µM (active).

Consider `COc1ccccc1CNc1nc(-c2ccc3c(c2)OCO3)nc2ccccc12`, for which, in [7], the Potency is 3.16 µM (active).

As to `COc1ccc(CNc2ncncc2-c2ccccc2C)c(OC)c1`, in [7], the Potency was 1.58 µM (active). The Potency result in experiment [2] and in [3] was “inactive” each time.

As to `COc1cccc(-c2cc(NCc3ccc(OC)cc3OC)ncn2)c1`, the Potency is 5.01 µM (active) in experiment [7] and 31.6 µM (active) in [2]. Further, in [5], the activation was 1.95% (inactive).

On to `N#CCCn1c(=O)c(-c2ccc(Cl)cc2)nc2cnc(Nc3ccccc3)nc21`, for which the Potency entry in experiment [2] and in experiment [3] was “inactive” in each case.

With `Cn1cccc1C(=O)N1CCC2(CCCN(c3cccc(-c4ccccc4)c3)C2)CC1`, the Potency in experiment [6] is 3.98 µM (active).

For `CCCCCc1c2c(cc(O)c1C(=O)O)OC(=O)c1cc(C(=O)CCCC)c(OC)cc1O2`, the molecule was classed as inactive in experiment [9] and in experiment [10].

`CN(C)c1ncc2nc(CCc3ccccc3)c(=O)n(Cc3ccc(F)cc3)c2n1`: in experiment [7], the Potency was 0.794 µM (active).

Turning to `COc1cccc(Nc2ncc3ncc(=O)n(Cc4cccs4)c3n2)c1`, the Potency in experiment [2] is 0.708 µM (active); in experiment [3], 0.794 µM (active).

As to `Cn1cc(-c2nc3cnc(N4CCOCC4)nc3n(CCC#N)c2=O)c2ccccc21`, the Potency entry in experiment [2] and in experiment [3] was “inactive” each time.

Take `O=C(c1cccc(F)c1)N1CCC2(CCCN(c3cccc(-c4ccccc4)c3)C2)CC1`: the Potency in [7] was 7.94 µM (active).

Take `COc1cccc(-c2nccc(NCc3cccs3)n2)c1`: the figures for the Potency in experiment [1], in experiment [2] and in experiment [3] were 0.316 µM (active), 8.91 µM (active) and 8.91 µM (active), respectively.

As for `O=c1c(-c2ccccc2)nc2cncnc2n1-c1ccccc1`, the Potency entry in experiment [2] and in experiment [3] was “inactive” each time.

For the molecule `COc1ccc(-n2c(=O)c(-c3ccccc3)nc3cnc(N4CCOCC4)nc32)cc1`, the Potency entry in experiment [2] and in experiment [3] was “inactive” throughout.

In the case of `Cc1c(CC(C)(C)C(=O)O)n(Cc2ccc(Cl)cc2)c2ccc(F)cc12`, the Potency was 0.501 µM (active) in experiment [6]; 316 nM (active) and inactive in [7]. In addition, in [1], the Potency result was “inactive”.
